In PMC4336329 (PLoS ONE, 2015):
The campaign covered roughly 310,000 compounds. About 14,000 (4.5%) showed an effect of 50% or more. The effect is printed as a negative number. The full list was thinned out, with strong results kept by preference.

Molecular target: human ether-à-go-go-related gene (hERG) potassium channel (human, UniProt Q12809)
Assay: primary screen, population patch clamp on CHO cells stably expressing hERG; higher = less effect of the substance
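Also: peak tail current of the secondary pulse compared with the same well before compound.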

human ether-à-go-go-related gene (hERG) potassium channel, sequence (Q12809 whole entry, looked up): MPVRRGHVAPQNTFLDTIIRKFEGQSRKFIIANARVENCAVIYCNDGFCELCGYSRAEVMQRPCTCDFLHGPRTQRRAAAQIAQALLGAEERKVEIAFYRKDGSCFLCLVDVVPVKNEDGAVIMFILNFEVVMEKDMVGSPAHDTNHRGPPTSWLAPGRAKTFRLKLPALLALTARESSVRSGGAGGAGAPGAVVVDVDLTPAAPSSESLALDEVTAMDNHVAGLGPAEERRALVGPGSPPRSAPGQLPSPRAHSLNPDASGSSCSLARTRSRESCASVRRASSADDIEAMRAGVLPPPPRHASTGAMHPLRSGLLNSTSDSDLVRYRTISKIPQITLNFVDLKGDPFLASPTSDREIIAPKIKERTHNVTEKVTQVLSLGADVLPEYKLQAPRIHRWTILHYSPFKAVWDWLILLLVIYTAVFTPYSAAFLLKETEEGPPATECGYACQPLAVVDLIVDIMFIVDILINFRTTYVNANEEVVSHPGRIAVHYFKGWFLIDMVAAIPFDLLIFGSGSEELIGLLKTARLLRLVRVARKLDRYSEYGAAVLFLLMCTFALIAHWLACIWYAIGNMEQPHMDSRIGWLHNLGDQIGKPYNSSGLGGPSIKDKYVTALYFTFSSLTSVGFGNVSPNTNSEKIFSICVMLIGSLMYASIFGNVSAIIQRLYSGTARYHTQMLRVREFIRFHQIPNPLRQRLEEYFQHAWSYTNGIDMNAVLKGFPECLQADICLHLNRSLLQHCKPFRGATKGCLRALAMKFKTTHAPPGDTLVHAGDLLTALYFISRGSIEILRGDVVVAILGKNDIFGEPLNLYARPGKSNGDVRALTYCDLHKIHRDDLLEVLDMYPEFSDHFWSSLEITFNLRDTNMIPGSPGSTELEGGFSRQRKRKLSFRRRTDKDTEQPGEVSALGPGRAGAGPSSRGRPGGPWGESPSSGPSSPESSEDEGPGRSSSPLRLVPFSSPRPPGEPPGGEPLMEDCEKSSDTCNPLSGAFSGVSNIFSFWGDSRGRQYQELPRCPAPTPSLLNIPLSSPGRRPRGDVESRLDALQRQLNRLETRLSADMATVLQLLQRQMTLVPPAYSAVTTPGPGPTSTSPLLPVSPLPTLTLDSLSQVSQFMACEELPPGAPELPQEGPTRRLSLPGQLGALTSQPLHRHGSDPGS

SMILES	hERG current change (%, negative = inhibition) at 10uM [%]
O=C(COC(=O)c1cccc(F)c1)NC1CC1	41.8
O=C(O)C(=O)O.c1ccc(CN2CCN(C(c3ccccc3)c3ccccc3)CC2)cc1	2.22
Cc1ccc(S(=O)(=O)C2(C(=O)N3CCN(c4cc(C)ccc4C)CC3)CC2)cc1	-15.2
COc1ccc(Cl)cc1S(=O)(=O)N1CCCC(C(=O)NCc2ccncc2)C1 (stereo not shown)	-25.7
COc1ccc(C(=O)Nc2ccc(Cl)cc2C(=O)NCCN2CCOCC2)cc1	-12.3
COc1cc(CN2CCN(CCCc3ccccc3)C(CCO)C2)cc(OC)c1O (stereo not shown)	-61.5
Cc1ccc(C(c2nnnn2CC2CCCO2)N2CCN(Cc3ccccc3)CC2)cc1 (stereo not shown)	-74.9
COc1ccc(C(=O)CCC(=O)NCCc2c[nH]c3ccccc23)cc1OC	21.2
CCc1ccc2[nH]c(=O)c(-c3ccccc3)c(O)c2c1	17.5
CCOc1ccc(NC(=O)CN2CCN(CC(=O)c3ccc(OC)c(OC)c3)CC2)cc1	-84.4
CCCNc1c(NS(=O)(=O)c2c(F)c(F)c(F)c(F)c2F)c(=O)oc2ccccc12	-7.27
CC(=O)C(c1ccccc1)C(c1ccccc1)C(C)[N+](=O)[O-] (stereo not shown)	14.3
CCOC(=O)C1(CCc2ccccc2)CCN(Cc2nccn2CC)CC1	-66.2
O=C(Nc1ccccc1)c1cccc(S(=O)(=O)N2CCCCC2)c1	0.607
CCOc1ccc2[nH]c(C)c(CN3CCCCC3)c(=O)c2c1	-13.1
Nn1c(CSc2nc3ccccc3o2)nnc1CSc1nc2ccccc2o1	-22.8
COc1ccc(S(=O)(=O)N2CCC(C(=O)NCc3cccc(OC)c3)CC2)cc1	-17.4
COc1ccc(C(=O)N/N=C\c2ccoc2)cc1	20.8
O=C(CSc1ncnc2ccccc12)NCc1ccc2c(c1)OCO2	-16.9
O=C(NCc1ccncc1)C1CCCN(S(=O)(=O)c2ccc(Br)cc2)C1 (stereo not shown)	-77.5
CCOC(=O)C1CCCN(C(=O)CCn2nnnc2CN2CCOCC2)C1 (stereo not shown)	18.4
Cc1ccc(SCn2nnc3ccccc3c2=O)c(C)c1	-33.8
